This test addresses T1, ETS1 (UniProt P14921).
T1 sequence: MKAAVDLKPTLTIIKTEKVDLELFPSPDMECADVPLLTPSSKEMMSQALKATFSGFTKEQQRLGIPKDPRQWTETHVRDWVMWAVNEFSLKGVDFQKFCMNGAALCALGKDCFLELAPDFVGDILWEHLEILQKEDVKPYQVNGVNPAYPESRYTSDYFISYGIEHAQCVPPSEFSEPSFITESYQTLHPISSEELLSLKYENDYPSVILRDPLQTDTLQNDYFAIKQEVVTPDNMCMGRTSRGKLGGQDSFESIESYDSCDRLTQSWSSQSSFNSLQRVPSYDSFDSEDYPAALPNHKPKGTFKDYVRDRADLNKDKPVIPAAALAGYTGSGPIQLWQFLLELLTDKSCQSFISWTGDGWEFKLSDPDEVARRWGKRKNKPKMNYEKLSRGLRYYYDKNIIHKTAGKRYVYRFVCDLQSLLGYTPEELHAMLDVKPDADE
Briefly: ETS1 binding intensity (PBM fluorescence) in presence of RUNX1, normalised to ETS1-only experiment (arbitrary fluorescence units); higher = stronger binding. The note with it: ETS1 concentration 1 nM; RUNX1 concentration 25 nM. The procedure:
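Cooperative genomic-context PBM: 36-bp genomic probes with neighbouring ETS1 and RUNX1 sites, double-stranded on Agilent 4x180k arrays. Full-length recombinant human ETS1 (1 nM) was incubated alone or with RUNX1 (25 nM) and detected with anti-ETS1 antibody plus Alexa488 secondary. Value is the median fluorescence intensity over 4 replicate spots; the ETS1+RUNX1 data were normalised to the ETS1-only data using probes without RUNX1 sites. The 36-bp variable region sits on the array probe with constant linker/primer flanks that are not printed.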
Consider CAGTTTGCCCCGGATGTTGACCGCCTTGAAGTCGTA, for which the ETS1 binding intensity was 4900.

As for AGCTCCCCTCCCCGGAAACTTGACCACCTAGCCCAG, the ETS1 binding intensity was found to be 1660.

Take GGCCGGCTTCCGGGGCGGGTGGAAAGGAGCCACAAG: the ETS1 binding intensity is 498.

For TTTACAGGAAATTACAGGGGTTAAACCAAACCACAA, the ETS1 binding intensity is 1140.

As to TCAGGGTCAGCAGGAGGAAACCACGCACTACATGCT, the ETS1 binding intensity was determined as 451.

With TTCTTCCCCCTTCCGGTCGCTGAGTGGTTGAGGCCG, the ETS1 binding intensity stood at 3610.

On to CCCCTTCCCGTTCTCCGAAAGTGCGCGGGTTGGAGC, for which the ETS1 binding intensity turned out to be 361.

As to CCTGTTTCCTGCCATCTGCCCTTCCTTTGTGGTCAA, the ETS1 binding intensity is 1260.

Take AGATTAGATGCAGGATGTGGTATACAAAGGCACGTT: the ETS1 binding intensity is 7140.

In the case of CTGAAACAGGAAACAGACAAAGCCACAAGGTTCGCA, the ETS1 binding intensity was found to be 5750.

ATCTCAACTAGGAAATGTTTTTGTGACCACAAAGGG: the ETS1 binding intensity is 2310.

For the sequence CCTCCCGACCGGAAGCCCCGCCACAGAGCGGGTTGT, the ETS1 binding intensity was determined as 8570.

Regarding ACCTGTAGGCGGAAGTCTGTGGCTTTATTTACACAG, the ETS1 binding intensity is 5710.

With TAAACCCTGCTTCCTGTCCCTGCGCCCCACAAGGAG, the ETS1 binding intensity was determined as 1150.

Turning to AGATGCAAACACAGGAAACTTGTGGTCTATGCTGCT, the ETS1 binding intensity turned out to be 7450.

CACCTGCCTTGCTTCCTGCGGTGCAACCAGCGGGAG: the ETS1 binding intensity amounted to 520.

Consider GAGGGCTGCTTCCTGCTCTGTGGAGGCCGCAGCGGG, for which the ETS1 binding intensity came to 594.

Regarding GTTGGGAGGCGCACATCCGGCGGTTACCCGGTGCTT, the ETS1 binding intensity was found to be 3090.

Take GGAGCGACGGAAGCACCTGAAGCGGTCTTTCCCCGA: the ETS1 binding intensity stood at 349.

As for GAAGGCGGTTCCGGTTCGCGGCGGTTCCCGGGTTTT, the ETS1 binding intensity is 466.

Regarding AGTTTCTCCAGGAAGCGCTGAGGTTTTCTCAGAAGT, the ETS1 binding intensity worked out at 1160.

GACCTGACAACATCCTGGCGCAGTGGGTTGGCCCTG: the ETS1 binding intensity stood at 420.

Turning to AGCACAAACCCAGGATGTGGTAAATGAAATGAAAAA, the ETS1 binding intensity was found to be 5210.

As to ATCCCACTATAGGAAGCTTCTCTGTGGTTTTGAGCC, the ETS1 binding intensity was 1640.

As for CGGGGACCACTGTCAGGATGTGGTCACTGGAGTCAC, the ETS1 binding intensity turned out to be 8350.

For the sequence GCTTCTTCAGCCACATCCTGACCACAGCCCAGATTC, the ETS1 binding intensity was 1270.

With TGTGAACTGACAGGATGTGGTACAAGGCTTACAAAG, the ETS1 binding intensity stood at 8820.

Regarding TTCATTTCTACCTTCCTGTGGTCTTTTTGCCTCCGA, the ETS1 binding intensity is 470.

In the case of GCTGCCGGAAAAGGCGCCGAGGTAACCGCCTCACTT, the ETS1 binding intensity turned out to be 496.

On to GACATGCTCCGGAAGCTTGAGGTTTTAACGTTAAGG, for which the ETS1 binding intensity is 5030.

For ACAACTTCCTGTGGGATTTTTGGTGTCTGCGGCTCA, the ETS1 binding intensity was found to be 858.

As for ATACAGACACAGGAAGTTGTGGGGAGTGCAAAAGCC, the ETS1 binding intensity stood at 5680.

Take CACTTCCTCTGTGACTGCAGGTTTCCAACCACAAGC: the ETS1 binding intensity was 1510.

Regarding CCCCGGGAAGGGAAGTTTGTGGCGGAGGAGGTTCGT, the ETS1 binding intensity was 589.

On to TGGGGCCCGGAAGCGCTGGCGCCTTGCGGCCAGAAG, for which the ETS1 binding intensity came out at 3180.

As to ACCTTCCTTCCTGCCTCCCTTGTGGCTCCAGTCCAC, the ETS1 binding intensity came out at 312.

For CTTTGCAGGAAGCTGGGGTTCACCCACAGCCTTGTT, the ETS1 binding intensity was determined as 857.

Consider TGCTTCCCTTCCGTTCCGACAGCGAAAACCGCTGCC, for which the ETS1 binding intensity was found to be 783.

Turning to CCGGGCTGCGGAAGGCGGGAACTCTGCGGTTCGCGG, the ETS1 binding intensity turned out to be 2650.

Regarding AGCAGCTGCCAGAGGAAGTCTGCGGTCGGAACAGGC, the ETS1 binding intensity was found to be 10800.

The values are drawn from the supplement of paper PMC10681739.
